Bioassay records: PubChem BioAssay, National Center for Advancing Translational Sciences (NCATS)
HCMV antiviral: inhibitors of human cytomegalovirus | HFF cells, HCMV-luciferase reporter, 72 h; stronger effect = lower value | activity change, negative = inhibition, % at 57.5 µM | hit rate 4.5% among 410,000; in the data active = activity change below about -60%; inconclusive = no clear call, values can overlap the other calls; inactive = above about -39%
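Two compound doses tested in HFFs infected with HCMV-luciferase, MOI 1 PFU/cell, 72 h at 37C. Lysate luminescence read with OneGlo; data normalized against buffer-only and 10uM Salinomycin inhibitor controls.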
FMDV antiviral: foot and mouth disease virus antiviral activity. AID 1159524. Potency, µM (top dose mostly 57.9 µM), most hits filed as inhibitors. FMDV antiviral cell-based qHTS. hit rate 1.2% among 410,000; calls by dose curve; tested in HEK293T cells; note: read-out not given here; nearly all actives have a fitted effect of over 45% in size
MARV entry inh: blocks Marburg virus binding to or entry into cells; Marburg virus pseudotyped entry inhibition, cell reporter; Potency, µM (highest dose often 37.8 µM), hits mostly inhibitors; hit rate 1.8% among 300,000; AID 540276; calls by dose curve; tested in HEK293 cells
LASV entry inh: inhibitors of Lassa virus binding or cell entry | Lassa virus pseudotype entry inhibition, cell reporter | Potency, µM (titrated, usually from 37.9 µM), hits mostly inhibitors | hit rate 1.2% among 300,000; calls by dose curve; tested in HEK293 cells; note: nearly all actives have a fitted effect of over 50% in size
HCV inhibitor: HCV inhibition | Huh7.5.1 HCVcc-Cre infection, luciferase reporter, 44 h | hit rate 3.4% among 340,000 | Potency, µM (series often up to 41.8 µM), most hits filed as inhibitors; active = well fitted inhibition curve with a large enough effect; inconclusive = small, poorly fitted or top-dose-only effect, or another doubt; inactive = no such curve, though single readings can be large or run the other way
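Infectious HCV cell culture screen: compound-treated cells (1,000/well, pre-plated 4 h) are infected with HCVcc-Cre at roughly 0.5 moi and grown 44 h. Infection is quantified by luciferase signal after 15 min substrate incubation at room temperature.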
Large screens that a line does not name were inactive. Rows were chosen to be rich in hits. Some 7.9% of all compounds tested hit in one or more screens of this group.

O=C(Nc1ccc2c(c1)OCCO2)C1CCN(c2nnnn2-c2ccccc2)CC1	FMDV antiviral inconclusive, LASV entry inh inconclusive
COc1ccc(Nc2oc(COc3cccc(C)c3)nc2C#N)cc1	MARV entry inh inconclusive, LASV entry inh 11.2µM, HCV inhibitor inconclusive
COC(=O)[C@@H]1CCCN1C(=O)c1cnn(-c2ncc3c(n2)-c2ccccc2CCC3)c1C1CC1	none (no result: HCMV antiviral, MARV entry inh, LASV entry inh, HCV inhibitor)
Cc1ccc(S(=O)(=O)c2nc(-c3ccccc3)oc2NCc2cccnc2)cc1	HCV inhibitor 11.2µM
Cc1cc(CN2CCN(c3cccc(C)c3C)CC2)cs1	HCMV antiviral -68.7 (no result: MARV entry inh, HCV inhibitor)
O=C(Cn1c(=O)n2nc(-c3cccc(F)c3)nc2c2ccccc21)N1CCN(c2ccc(F)cc2)CC1	none (no result: MARV entry inh, HCV inhibitor)
CCCc1oc2ccc(NS(=O)(=O)c3ccc(OCC)cc3)cc2c1C(=O)OCC	HCMV antiviral -65, LASV entry inh inconclusive (no result: HCV inhibitor)
C=C1C(=O)OC2C1CCC(C)=C1C(=O)C3OC3(C)C12 (stereo not drawn)	HCMV antiviral -78, FMDV antiviral 28µM, HCV inhibitor 10µM (no result: MARV entry inh, LASV entry inh)
CN(C)c1ccc(CN(C(=O)c2ccc(Cl)c([N+](=O)[O-])c2)C2CCS(=O)(=O)C2)cc1 (stereo not drawn)	MARV entry inh 11.2µM, LASV entry inh inconclusive, HCV inhibitor inconclusive
COc1ccc(NC(=O)C(C)N2Cc3ccccc3C2=O)cc1OC (stereo not drawn)	none (no result: MARV entry inh, HCV inhibitor)
O=C(c1ccc2c(Cl)c3c(nc2c1)CCCC3)N1CCN(c2ccccc2)CC1	none (no result: HCV inhibitor)
COc1ccc(C2c3[nH]c4ccccc4c3CCN2C(=O)c2ccc(=O)n(C)n2)c(F)c1 (stereo not drawn)	MARV entry inh inconclusive, LASV entry inh inconclusive
CN(C)C=Nc1c(C(=O)c2ccccc2)sc2nccc(N(C)C)c12	HCMV antiviral -74.8, HCV inhibitor inconclusive
COC(=O)[C@@]1(Cc2ccc(OC)cc2)[C@@H]2C(=CC(=O)[C@H]2CC(=O)C(=O)N(C)C)CN1C(=O)c1ccccc1	HCMV antiviral -79.5, FMDV antiviral 25.1µM, MARV entry inh inconclusive, LASV entry inh inconclusive, HCV inhibitor 12.6µM
O=C(CC(Nc1ccccc1)C(=O)O)c1ccccc1 (stereo not drawn)	LASV entry inh inconclusive
CC1Sc2ccc(S(=O)(=O)N3CCC(C(=O)Nc4cccc(Cl)c4)CC3)cc2NC1=O (stereo not drawn)	HCMV antiviral -99.9, FMDV antiviral 20µM, MARV entry inh inconclusive, LASV entry inh inconclusive, HCV inhibitor 3.16µM
COc1cccc([C@@H]2Oc3ccc(OC)cc3C[C@H]2OC(=O)N[C@H]2CCCc3ccccc32)c1	none (no result: HCMV antiviral, FMDV antiviral, LASV entry inh, HCV inhibitor)
CS(=O)(=O)Nc1ccc(C2=NN(C(=O)C3CCCCC3)C(c3cccs3)C2)cc1 (stereo not drawn)	HCMV antiviral -62.2, FMDV antiviral 20µM, MARV entry inh inconclusive, LASV entry inh inconclusive
COc1ccc2c(Sc3ccc(C)cc3)c(C(=O)NCc3ccc(F)cc3)[nH]c2c1	MARV entry inh inconclusive (no result: HCV inhibitor)
O=C(Cn1cncn1)N1CCOc2ccc(CN3CCN(c4ccccc4)CC3)cc2C1	none (no result: HCMV antiviral, MARV entry inh, LASV entry inh, HCV inhibitor)
COc1ccc(CCn2cc3c(c2-c2ccccc2Br)c(=O)n(C)c(=O)n3C)cc1OC	MARV entry inh inconclusive (no result: HCV inhibitor)
COc1ccc(NC2c3ccccc3C(=O)N2c2ccccn2)cc1 (stereo not drawn)	HCMV antiviral -80 (no result: MARV entry inh, LASV entry inh)
O=C(NCC1CCCO1)c1cccc2c1C(=O)c1ccc(N3CCC(Cc4ccccc4)CC3)cc1S2(=O)=O (stereo not drawn)	FMDV antiviral 12.6µM, HCV inhibitor inconclusive (no result: HCMV antiviral, MARV entry inh, LASV entry inh)
C[C@H](N[C@@H](C)CCc1ccccc1)[C@H](O)c1ccc(O)cc1	none (no result: HCMV antiviral, FMDV antiviral, LASV entry inh, HCV inhibitor)
Cc1ccc(NC(=O)CCSc2nnc(-c3ccco3)o2)cc1	HCV inhibitor inconclusive
CCCNC(=O)N1C2=NC(C(=O)OC)=C(C(=O)OC)[C@@H]3Nc4ccccc4[C@]23C[C@H]1C(=O)OC	LASV entry inh inconclusive (no result: HCMV antiviral, FMDV antiviral, HCV inhibitor)
C/C(=N\NC(=O)c1nnn(-c2nonc2N)c1CN(C)c1ccccc1)c1cccs1	none (no result: MARV entry inh, LASV entry inh)
O=C(Nc1nc(-c2ccc3c(c2)OCCO3)cs1)c1ccc(S(=O)(=O)N2CCCCC2)cc1	HCMV antiviral -100, MARV entry inh inconclusive, LASV entry inh inconclusive, HCV inhibitor inconclusive (no result: FMDV antiviral)
COc1ccc(-c2nn(-c3ccccc3)cc2C(=O)N2c3ccc(C)cc3C3CN(C)CCC32)cc1 (stereo not drawn)	HCMV antiviral inconclusive, MARV entry inh inconclusive, LASV entry inh 11µM
COc1ccc(OC(F)(F)F)cc1CC1(C)C(=O)Nc2ccc(-c3ccsc3)cc21 (stereo not drawn)	HCMV antiviral -82 (no result: MARV entry inh, LASV entry inh, HCV inhibitor)
COc1ccc(C(C#N)c2ccc(Cl)nn2)cc1 (stereo not drawn)	none
CSc1ccc(/C=C/C(=O)c2ccc(NC(C)=O)cc2)cc1	none
C[C@H]1[C@@H](c2ccccc2)Oc2c(Cl)cccc2S(=O)(=O)N1Cc1ccc(Cl)cc1	none (no result: HCMV antiviral, FMDV antiviral, MARV entry inh, HCV inhibitor)
Cc1ccc(Cl)cc1-n1ncc2c(NCCC3=CCCCC3)ncnc21	none (no result: MARV entry inh, HCV inhibitor)
COc1cc(-c2cc(=O)c3c(O)cc(O)cc3o2)ccc1O	HCV inhibitor 13µM (no result: HCMV antiviral, MARV entry inh, LASV entry inh)
CCOc1ccc(NCc2cccn2-c2nnc(N3CCC(C(=O)NCCCN4CC(C)CC(C)C4)CC3)s2)cc1 (stereo not drawn)	HCMV antiviral -85.3, MARV entry inh inconclusive, HCV inhibitor inconclusive
C=Cc1ccc(Cn2c(C)c(C(=O)NCc3ccc4c(c3)OCO4)sc2=O)cc1	none (no result: MARV entry inh, LASV entry inh, HCV inhibitor)
